Rango complex inh: inhibitors of Rango-importin beta complex formation. Q14974. Rango CFP/YFP FRET sensor + importin beta, 45 min. 0.031% of 340,000 active. AID 540263. Potency, µM (highest dose often 92.2 µM), without a hit: at the highest dose inhibition of complex formation;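 also: potency is read from the fitted curve at half-maximal effect; 0% = DMSO wells and 100% = buffer wells lacking importin beta; nearly all actives have a fitted effect of over 15% in size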
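Inhibition scored from the CFP 486 nm/YFP 530 nm FRET ratio 45 min after adding 0.125 microM importin beta to 50 nM Rango biosensor preincubated 5 min with compound (room temperature, PBS with DTT, Tween-20, BSA). No-importin wells as positive control.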
Mm-Cpn inhibitor: inhibitors of Methanococcus maripaludis chaperonin TRiC (MmCpn); purified Mm-Cpn ATPase, ADP Transcreener TR-FRET; Potency, µM (series often up to 76.9 µM), for the others: top-dose activity, negative = inhibition, hits mostly inhibitors; 0.031% of 330,000 active; AID 504842; active = well fitted inhibition curve with a large enough effect; inconclusive = small, poorly fitted or top-dose-only effect; also: potency is read from the fitted curve at half-maximal effect; % is scaled to controls: 0 for no effect and ±100 for the full control effect; nearly all actives have a fitted effect of over 80% in size
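Compound-treated chaperonin, 25 nM final, turns over 10 uM ATP at 37°C for 30 min following a 10 min preincubation; ADP generated competes with ADP-d2 for Eu-cryptate antibody, lowering FRET.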
DRD3 agonist: D3 dopamine receptor (human) agonism; P35462; D3R DiscoveRx beta-arrestin cells, luminescence, 90 min; max activation, %; 0.58% of 410,000 active; AID 652048; in the data active = max activation above about 30%; also: 0% is about no effect
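Cells at 1500/well, incubated overnight, then treated with pinned compounds (dopamine as control) for 90 min at 37 degrees C. DiscoveRx reagent added for 30 - 60 minutes at room temperature; luminescence read.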
PTAP TSG101 blk: blocks PTAP/TSG101 interaction to inhibit HIV-1 budding; Fluorescence polarization, FITC-PTAP peptide / Tsg101 binding; Potency, µM (series often up to 115 µM), inactives show at the highest dose activity change, negative = inhibition, hits mostly inhibitors; 340,000 tested, under 10 active; active = well fitted inhibition curve with a large enough effect in the main read-out, with a control signal flat, not every such curve was filed as active; inconclusive = small, poorly fitted or top-dose-only effect, or effect the other way, or a change in a side signal; inactive = no such curve, though single readings can be large or run the other way; also: potency is read from the fitted curve at half-maximal effect; % of control where 0% means no effect
Target sequence (Q99816 whole entry, looked up): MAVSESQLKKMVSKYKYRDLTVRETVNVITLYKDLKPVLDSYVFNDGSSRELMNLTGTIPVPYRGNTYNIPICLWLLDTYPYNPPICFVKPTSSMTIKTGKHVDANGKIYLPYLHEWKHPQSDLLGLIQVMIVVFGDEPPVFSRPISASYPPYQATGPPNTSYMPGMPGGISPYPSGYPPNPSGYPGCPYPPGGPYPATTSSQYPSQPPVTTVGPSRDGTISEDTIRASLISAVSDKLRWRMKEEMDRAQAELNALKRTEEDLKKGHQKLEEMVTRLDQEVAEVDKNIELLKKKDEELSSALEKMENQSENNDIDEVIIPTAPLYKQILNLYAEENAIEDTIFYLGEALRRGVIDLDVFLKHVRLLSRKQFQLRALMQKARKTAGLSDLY
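Compounds were pin-transferred onto Tsg101 binding domain (10 uM final) in HEPES pH 7.5 buffer, then FITC-PTAP peptide was added at 50 nM final. After 20 min at RT, polarization reported peptide displacement across a qHTS concentration series.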
Rango dissoc inh: inhibitors of RanGTP-induced Rango-importin beta complex dissociation | O95149+P62826 | Biochemical FRET Rango-importin beta, RanGTP-induced dissociation | Potency, µM (series often up to 46.1 µM), inactives show at the highest dose activity change, negative = inhibition | 0.071% of 340,000 active; also: potency is read from the fitted curve at half-maximal effect; % of control where 0% means no effect; nearly all actives have a fitted effect of over 45% in size
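Compounds preincubate 5 min with complex of recombinant Rango and importin beta in PBS with 1 mM DTT. Ran (0.6 uM) loaded with 2 mM GTP plus 0.2 uM RCC1 starts dissociation; FRET is recorded 45 min later.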
DRD3 antagonist: D3 dopamine receptor (human) antagonism. D3R cells, DiscoveRx beta-arrestin luminescence, antagonist mode; hits give low values. AID 652054. 2.5% of 360,000 active. max response, negative = inhibition, %. P35462; in the data active = max response below about -50%; inconclusive = no clear call, values can overlap the other calls; also: % is scaled to controls: 0 for no effect and ±100 for the full control effect
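Cells plated overnight at 1500 cells/well, then exposed to library compounds with dopamine controls for 90 minutes at 37 degrees C. DiscoveRx reagent added for 30–60 minutes at room temperature; luminescence read, quantitative HTS format.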
* marks the source's active call; other numbers are inactive results; ! = not confirmed by another sample. Hits are enriched below; roughly 2.9% of the tested compounds scored in any of these assays. Unless noted, calls follow the shape of the full dose curve.

Screening Cc1ccc(OCC(=O)Nc2nonc2-c2ccc(Br)cc2)cc1C returned DRD3 agonist -10.
For COc1ccc(/C=C/C(=O)NC(=S)NNC(=O)Cc2cccs2)cc1OC the results were Rango complex inh -5%, Mm-Cpn inhibitor 2%, DRD3 agonist 1, PTAP TSG101 blk -4%, Rango dissoc inh -15% and DRD3 antagonist -72*.
For CC(=O)c1cccc(NC(=O)Cn2c(=O)oc3cc(S(=O)(=O)NC4CCCC4)ccc32)c1 the results were DRD3 agonist 6.
O=C(CN1CCN(Cc2ccc(Cl)cc2)C1=O)NCCCN1CCN(c2ccc(F)cc2)CC1 was read as Rango complex inh 2%, Mm-Cpn inhibitor 1%, DRD3 agonist -48, PTAP TSG101 blk -1%, Rango dissoc inh 0% and DRD3 antagonist -66*.
For CC(NC(=O)c1cc2cc([N+](=O)[O-])ccc2oc1=O)C1CCCO1 (stereo not given) the results were Rango complex inh -3%, Mm-Cpn inhibitor 2%, DRD3 agonist -3, PTAP TSG101 blk 0%, Rango dissoc inh -8% and DRD3 antagonist 0.
CCCCCCn1cc(C(=O)O)c(=O)c2ccccc21 was read as Rango complex inh -3%, Mm-Cpn inhibitor -2%, DRD3 agonist 2, PTAP TSG101 blk -3%, Rango dissoc inh 0% and DRD3 antagonist -63*.
Screening O=C(NC(c1ccc(F)cc1)c1cnccn1)C1CCN(CCOc2ccc(Cl)cc2Cl)CC1 (stereo not given) returned DRD3 agonist -9 and DRD3 antagonist -71*.
For O=C(Nc1ccc(N2CCN(C(=O)c3cccs3)CC2)cc1)c1ccc(Br)o1 the results were Rango complex inh 1%, Mm-Cpn inhibitor 1%, DRD3 agonist 0, PTAP TSG101 blk -6%, Rango dissoc inh 11% and DRD3 antagonist 1.
Screening COc1ccccc1N1CCN(Cc2cn[nH]c2-c2ccc(F)cc2)CC1 returned Rango complex inh 1%, Mm-Cpn inhibitor -1%, DRD3 agonist -33, PTAP TSG101 blk -2%, Rango dissoc inh 0% and DRD3 antagonist -67*.
Screening CC1=Nc2ccccc2/C1=C\c1sc(Nc2ccc(C)cc2)nc1O returned Rango complex inh inconclusive, Mm-Cpn inhibitor 2%, DRD3 agonist -14, PTAP TSG101 blk 1%, Rango dissoc inh inconclusive and DRD3 antagonist -54*.
For Cc1cc(C)c(S(=O)(=O)N2CCN(C(=O)c3ccc(-n4nc(C)c(Cl)c4C)cc3)CC2)c(C)c1 the results were Rango complex inh 4%, DRD3 agonist 101*, PTAP TSG101 blk -10%, Rango dissoc inh -5% and DRD3 antagonist -2.
For COc1ccc(CCNc2nc(-c3ccc(OC)c(OC)c3)cc(C(F)(F)F)n2)cc1OC the results were DRD3 agonist 38*.
Screening Fc1ccccc1CN1CCC(Cc2ccccc2)CC1 returned Rango complex inh 4%, Mm-Cpn inhibitor 1%, DRD3 agonist -16, PTAP TSG101 blk 0%, Rango dissoc inh 6% and DRD3 antagonist -79*.
For O=C(NCCN1CCN(c2ccccc2F)CC1)c1cccn2c(=O)c3ccccc3nc12 the results were Rango complex inh -3%, Mm-Cpn inhibitor -2%, DRD3 agonist -17, PTAP TSG101 blk -1%, Rango dissoc inh inconclusive and DRD3 antagonist -50*.
Screening CC(NC(=O)c1ccc(CS(C)(=O)=O)cc1)C1CC2CCC1C2 (stereo not given) returned Rango complex inh -1%, Mm-Cpn inhibitor 0%, DRD3 agonist -9, PTAP TSG101 blk 2%, Rango dissoc inh -6% and DRD3 antagonist -22.
Screening Cc1cc(N/N=C/c2ccc(N(C)C)cc2)c2ccccc2n1 returned Rango complex inh inconclusive, Mm-Cpn inhibitor 1%, DRD3 agonist -4, PTAP TSG101 blk -5%, Rango dissoc inh -29% and DRD3 antagonist 12.
For CCCCOC(=O)Nc1nnc(/C=C/c2ccc(OC)cc2)s1 the results were Rango complex inh 2%, Mm-Cpn inhibitor 1%, DRD3 agonist 12, PTAP TSG101 blk -2%, Rango dissoc inh 0% and DRD3 antagonist 1.
COCCc1nn2c(=O)cc(COC(=O)c3ccco3)nc2s1 was read as DRD3 agonist -7.
Screening Cc1ccc(-n2c(O)c(/C=N/n3cnnc3)c3ccccc3c2=O)cc1 returned Rango complex inh inconclusive, Mm-Cpn inhibitor 0%, DRD3 agonist 7, PTAP TSG101 blk -1%, Rango dissoc inh inconclusive and DRD3 antagonist -109*!.
CC(C)(C)C(=O)/C(=C/c1ccncc1)n1cncn1 was read as Rango complex inh -1%, Mm-Cpn inhibitor 3%, DRD3 agonist -10, PTAP TSG101 blk -4%, Rango dissoc inh -6% and DRD3 antagonist -56*.
`COc1ccc(NCc2cc3cc4c(cc3n(CC(=O)Nc3ccc(C)c(C)c3)c2=O)OCO4)cc1` gave DRD3 agonist -1.
`COc1ccc(C(OCC(O)CNCCc2ccccc2)c2ccc(OC)cc2)cc1` (stereo not given) gave Rango complex inh 1%, Mm-Cpn inhibitor 0%, DRD3 agonist -34, PTAP TSG101 blk 1%, Rango dissoc inh 0% and DRD3 antagonist -58*.
For CCCCC(F)(F)[C@@]1(O)CC[C@H]2[C@@H](CC(=O)[C@@H]2CCCCCCC(=O)O)O1 the results were DRD3 agonist 2.
Screening COc1ccc(-n2cnnc2SCC(=O)Nc2cc(C(C)(C)C)nn2-c2ccccc2)cc1 returned Rango complex inh 1%, Mm-Cpn inhibitor 1%, DRD3 agonist 10, PTAP TSG101 blk -5%, Rango dissoc inh -8% and DRD3 antagonist -56*.
Screening COc1cccc(CN2CCN(Cc3ccc4c(c3)OCCO4)CC2CCO)c1 (stereo not given) returned Rango complex inh -6%, Mm-Cpn inhibitor -1%, DRD3 agonist -13, PTAP TSG101 blk -4%, Rango dissoc inh -2% and DRD3 antagonist -28.
Screening CCc1nc(NCc2ccc3c(c2)OCO3)c2oc3ccccc3c2n1 returned Rango complex inh 0%, Mm-Cpn inhibitor 0%, DRD3 agonist -5, PTAP TSG101 blk -3%, Rango dissoc inh -8% and DRD3 antagonist -66*.
For CCc1ccc(CNC(=O)COc2cc(=O)n(CC)c3ccccc23)cc1 the results were DRD3 agonist -30.

Assay outcomes as filed in PubChem BioAssay.
